A selection: hits, their analogues and other compounds. The true share with any hit is near 12%.
Sfp PPTase inh = qHTS Assay for Inhibitors of Bacillus subtilis Sfp phosphopantetheinyl transferase (PPTase); 4'-phosphopantetheinyl transferase ffp (Bacillus subtilis), Q9F4F7; Biochemical Sfp PPTase activity, qHTS; Potency, µM, for inactives: largest response in the series, negative = inhibition, usual class: inhibitors; actives 3.5% (n = 310,000);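 note: the enzyme is Sfp with the accession as filed and its product quenches rhodamine fluorescence; 0% = enzyme reaction without inhibitor and -100% = no enzyme wells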
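Compounds were incubated with enzyme (final 15 nM) for 15 min at room temperature before substrate addition started the reaction. Fluorescence at 525 nm excitation, 598 nm emission was recorded immediately and after 30 minutes.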
JMJD2A Tudor = qHTS Assay for Inhibitors of JMJD2A-Tudor Domain | Lysine-specific demethylase 4A (Homo sapiens), O75164 | AlphaScreen JMJD2A-Tudor / H3K4me3 peptide binding | Potency, µM (titrated, usually from 114 µM), for the others: at the highest dose activity change, negative = inhibition, usual class: inhibitors | actives 4.4% (n = 390,000); note: % is set by controls: 0 for no effect and ±100 for the full control effect; nearly all actives have a fitted effect of over 50% in size
G9a inh = qHTS Assay for Inhibitors of Histone Lysine Methyltransferase G9a; Histone-lysine N-methyltransferase EHMT2 (Homo sapiens), Q96KQ7; G9a H3K9 monomethylation, AlphaScreen, 2 h; Potency, µM (series often up to 102 µM), for inactives: top-dose activity, negative = inhibition, hits mostly inhibitors; actives 8.8% (n = 350,000); note: % is set by controls: 0 for no effect and ±100 for the full control effect; nearly all actives have a fitted effect of over 75% in size
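Compounds were preincubated with 20 nM G9a for 15 min, after which biotinylated H3K9 peptide (500 nM) and SAM (20 uM) started a 2 h room-temperature reaction. Monomethylated product was quantified by antibody-based AlphaScreen chemiluminescence.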
HP1b chromo inh = HTS for Inhibitors of HP1-beta Chromodomain Interactions with Methylated Histone Tails. AlphaScreen HP1-beta / biotin-H3K9me3 peptide binding. Potency, µM (series often up to 114 µM), for the others: top-dose activity change, negative = inhibition, usual class: inhibitors. actives 0.56% (n = 390,000). AID 540317, 2011; note: nearly all actives have a fitted effect of over 70% in size
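HP1-beta protein (50 nM final) preincubated 30 min at room temperature with biotinylated H3(1-18)K9me3 peptide (50 nM) in PBS pH 7.4, 0.01% Tween-20, then compound added for 30 min. AlphaScreen streptavidin donor/nickel chelate acceptor beads (10 ug/mL final), 30 min dark, luminescence read.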
BAZ2B block = qHTS Assay for Inhibitors of BAZ2B; Bromodomain adjacent to zinc finger domain protein 2B (Homo sapiens), Q9UIF8; AlphaScreen BAZ2B-H3K14Ac peptide displacement; Potency, µM (doses to about 114 µM), for inactives: top-dose activity change, negative = inhibition, hits mostly inhibitors; actives 4.4% (n = 360,000); AID 504333, 2011; note: % is set by controls: 0 for no effect and ±100 for the full control effect; nearly all actives have a fitted effect of over 60% in size
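AlphaScreen displacement: compounds (up to 110uM) incubated 30 min at room temperature with a preformed 50 nM BAZ2B/50 nM biotinylated H3K14Ac peptide complex in PBS pH 7.4 with Tween-20. Donor and acceptor beads at 10 ug/mL final added, 20 min light-protected before reading.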
L3MBTL1 block = qHTS Assay for the Inhibitors of L3MBTL1; Lethal(3)malignant brain tumor-like protein 1 (Homo sapiens), Q9Y468; AlphaScreen L3MBTL1–H3K9me1 peptide binding; Potency, µM (series often up to 57.1 µM), for inactives: at the top dose activity, negative = inhibition, most hits filed as inhibitors; actives 0.66% (n = 230,000); AID 485360, 2010; note: % is set by controls: 0 for no effect and ±100 for the full control effect; nearly all actives have a fitted effect of over 60% in size
Target sequence (Q9Y468 whole entry, looked up): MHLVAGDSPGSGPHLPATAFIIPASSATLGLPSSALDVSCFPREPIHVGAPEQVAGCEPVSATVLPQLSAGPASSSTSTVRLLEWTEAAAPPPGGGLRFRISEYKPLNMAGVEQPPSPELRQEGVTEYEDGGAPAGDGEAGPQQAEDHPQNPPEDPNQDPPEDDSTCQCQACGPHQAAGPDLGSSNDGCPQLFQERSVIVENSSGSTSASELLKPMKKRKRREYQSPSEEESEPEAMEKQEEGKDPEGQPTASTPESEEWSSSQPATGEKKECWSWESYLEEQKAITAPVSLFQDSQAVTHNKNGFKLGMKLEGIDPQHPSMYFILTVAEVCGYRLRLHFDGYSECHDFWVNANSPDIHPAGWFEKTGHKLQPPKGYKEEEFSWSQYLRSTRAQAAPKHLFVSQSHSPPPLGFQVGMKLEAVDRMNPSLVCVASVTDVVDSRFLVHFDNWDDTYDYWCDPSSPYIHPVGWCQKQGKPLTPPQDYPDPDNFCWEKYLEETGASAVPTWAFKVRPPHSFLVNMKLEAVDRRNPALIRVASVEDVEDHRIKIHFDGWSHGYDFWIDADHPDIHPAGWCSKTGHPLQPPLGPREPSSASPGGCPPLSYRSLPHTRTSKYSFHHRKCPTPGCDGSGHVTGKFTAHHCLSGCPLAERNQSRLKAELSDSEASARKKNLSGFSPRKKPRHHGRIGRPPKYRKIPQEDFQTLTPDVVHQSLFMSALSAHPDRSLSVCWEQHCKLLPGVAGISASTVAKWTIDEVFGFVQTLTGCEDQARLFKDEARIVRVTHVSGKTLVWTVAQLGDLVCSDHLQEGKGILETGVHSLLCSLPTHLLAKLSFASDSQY
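Read-out is AlphaScreen signal from streptavidin donor and nickel chelate acceptor beads (10 ug/mL final each) bridging L3MBTL1 (50 nM) and biotinylated K9-monomethylated H3(1-15) peptide (75 nM), after 30 min compound exposure at room temperature.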
Starred values were filed as active, the others as inactive; [ ] = dose if it differs, or a comment. Calls come from the whole dose curve; as a rule, active = well fitted curve in the direction sought with a large enough effect; inconclusive = small, poorly fitted or top-dose-only effect, or another doubt; inactive = no such curve, though single readings can be large; an effect the other way counts as inactive or inconclusive. Potency is the fitted concentration of half-maximal effect.

What do the screens show for `O=C(O)c1ccc(C(=O)Nc2cccc3cccnc23)cc1`?
JMJD2A Tudor: inconclusive; HP1b chromo inh: -15.0%

How did COc1ccc(NC(=O)c2cc3c(s2)-c2c(C)cccc2OC3)c(OC)c1 do in these assays?
JMJD2A Tudor: 4.0%; G9a inh: 26.6%[59 µM]; HP1b chromo inh: 47.3%; BAZ2B block: -5.2%

Results for COc1ccc(CC2(CO)CCN(C/C=C/c3ccccc3OC)CC2)cc1 ?
Sfp PPTase inh: 19.7%; JMJD2A Tudor: -20.3%; G9a inh: 5.6%; HP1b chromo inh: 11.8%; BAZ2B block: -2.4%; L3MBTL1 block: -0.4%

Results for C[N+](C)(C)c1ccc(/C=N/Nc2nc(Cl)c(C#N)c(Cl)c2Cl)cc1 ?
Sfp PPTase inh: -7.5%; JMJD2A Tudor: 31.6µM*; G9a inh: inconclusive; HP1b chromo inh: 9.0%; BAZ2B block: 50.1µM*; L3MBTL1 block: -2.9%

Results for Cc1ccc(CCNC(=O)c2cn(C)c3ccc(S(=O)(=O)N(C)C4CCCCC4)cc3c2=O)cc1 ?
JMJD2A Tudor: -28.0%; G9a inh: -4.7%[59 µM]; HP1b chromo inh: -0.7%

Results for O=S(=O)(c1cccc(Cl)c1Cl)N1CCN(C(=S)NCCCN2CCOCC2)CC1 ?
Sfp PPTase inh: -19.7%; JMJD2A Tudor: 1.58µM*; G9a inh: 35.5µM*; HP1b chromo inh: 28.2µM*; BAZ2B block: 50.1µM*; L3MBTL1 block: -5.4%

How did COc1cc(/C=N/n2c(-c3ccccc3)n[nH]c2=S)cc(OC)c1OC do in these assays?
Sfp PPTase inh: -10.5%; JMJD2A Tudor: 5.01µM*; HP1b chromo inh: inconclusive; BAZ2B block: -5.4%; L3MBTL1 block: -6.2%

Results for O=C(NNS(=O)(=O)c1ccccc1)c1cccc([N+](=O)[O-])c1 ?
Sfp PPTase inh: 6.6%; JMJD2A Tudor: 12.6µM*; G9a inh: inconclusive; HP1b chromo inh: 21.2%; BAZ2B block: -7.6%; L3MBTL1 block: 10.9%

Results for CCc1ccc2nc(N3C(=O)C(O)=C(C(=O)c4ccco4)C3c3cccs3)sc2c1 (stereo unspecified) ?
Sfp PPTase inh: -15.6%; JMJD2A Tudor: inconclusive; G9a inh: inconclusive; HP1b chromo inh: inconclusive; BAZ2B block: 50.1µM*; L3MBTL1 block: inconclusive

How did Cc1ccc(C(CC(=O)Nc2ccc(C)cc2C)N2Cc3ccccc3C2=O)cc1 (stereo unspecified) do in these assays?
JMJD2A Tudor: -19.0%; G9a inh: -41.3%[59 µM]; HP1b chromo inh: 14.0%; BAZ2B block: inconclusive

How did CC1=CC(c2ccccc2)n2nc(NS(=O)(=O)c3ccc(C)cc3)nc2N1 (stereo unspecified) do in these assays?
Sfp PPTase inh: 5.0%; JMJD2A Tudor: -11.9%; G9a inh: 17.8µM*; HP1b chromo inh: 27.0%; BAZ2B block: inconclusive; L3MBTL1 block: 42.2%

How did c1ccc(-c2cc(NCCN3CCCCC3)c3ccccc3n2)cc1 do in these assays?
Sfp PPTase inh: -3.8%; JMJD2A Tudor: -14.1%; G9a inh: 39.8µM*; HP1b chromo inh: 20.9%; BAZ2B block: -21.1%

How did O=C(O)c1cccc(N2C(=O)c3cccnc3C2=O)c1 do in these assays?
Sfp PPTase inh: 10.0%; JMJD2A Tudor: 3.2%; G9a inh: 8.9%[59 µM]; HP1b chromo inh: 6.1%; BAZ2B block: 0.8%

What do the screens show for `CC(/C=C/c1ccco1)=N\NC(=O)COc1ccc(C)c(C)c1`?
Sfp PPTase inh: inconclusive; JMJD2A Tudor: -33.3%; G9a inh: 39.8µM*; HP1b chromo inh: 14.7%; BAZ2B block: inconclusive; L3MBTL1 block: -25.1%

How did COCc1nnc(NC(=O)c2ccc(Cl)cc2[N+](=O)[O-])s1 do in these assays?
Sfp PPTase inh: -3.3%; JMJD2A Tudor: -9.3%; G9a inh: 15.8µM*; HP1b chromo inh: -7.7%; BAZ2B block: 4.6%; L3MBTL1 block: 10.8%

How did C(=N\n1cnnc1SCc1ccccc1)/c1ccco1 do in these assays?
Sfp PPTase inh: 3.3%; JMJD2A Tudor: -22.6%; G9a inh: 56.2µM*; HP1b chromo inh: 26.3%; BAZ2B block: 0.1%; L3MBTL1 block: -1.1%

Results for O=C(Nc1cccc(Cl)c1Cl)c1cc(S(=O)(=O)N2CCCCC2)ccc1F ?
JMJD2A Tudor: -11.3%; G9a inh: 2.5%[59 µM]; HP1b chromo inh: 11.0%; BAZ2B block: 4.6%

What do the screens show for `CS(=O)(=O)c1ccc2nc(NC(=O)c3ccccc3)sc2c1`?
Sfp PPTase inh: 15.1%; JMJD2A Tudor: 0.0%; G9a inh: 30.9%; HP1b chromo inh: 57.5%; BAZ2B block: 3.0%; L3MBTL1 block: 3.7%

What do the screens show for `COc1ccc(CNC(=O)c2cnc(N3CCCC3)nc2C)cc1`?
JMJD2A Tudor: -0.3%; G9a inh: 34.4%[59 µM]; HP1b chromo inh: 23.3%; BAZ2B block: -4.4%

How did Cc1ccc(-c2nc3cccc(C)n3c2Nc2ccc3c(c2)OCO3)o1 do in these assays?
JMJD2A Tudor: 39.8µM*; G9a inh: 17.8µM*; HP1b chromo inh: inconclusive; BAZ2B block: 28.2µM*

How did O=C(NCc1n[nH]c(=S)n1-c1ccc(F)cc1)c1ccc(S(=O)(=O)N2CCCC2)cc1 do in these assays?
Sfp PPTase inh: -28.0%; JMJD2A Tudor: 28.2µM*; G9a inh: inconclusive; HP1b chromo inh: 18.7%; BAZ2B block: -3.3%

What do the screens show for `CCOc1ccc(CN2CCNC(=O)C2CC(=O)N(C)Cc2nonc2C)cc1` (stereo unspecified)?
Sfp PPTase inh: 5.7%; JMJD2A Tudor: -5.8%; G9a inh: 50.1µM*; HP1b chromo inh: 53.2%; BAZ2B block: -32.9%

What do the screens show for `O=c1cc(Nc2ccc3c(c2)OCCO3)[nH]c(=O)n1-c1ccc(Br)cc1`?
Sfp PPTase inh: -9.4%; JMJD2A Tudor: -7.3%; G9a inh: 17.7%[59 µM]; HP1b chromo inh: 8.7%; BAZ2B block: -5.4%; L3MBTL1 block: 2.9%

How did CCOC(=O)c1c(C)[nH]c(C2=NNC(=Nc3ccc(OCC)cc3)SC2)c1C do in these assays?
Sfp PPTase inh: 79.4µM*; JMJD2A Tudor: 56.2µM*; G9a inh: inconclusive; HP1b chromo inh: inconclusive; BAZ2B block: 50.1µM*; L3MBTL1 block: -12.0%

How did COc1ccc(C2C=C(c3ccccc3)Nc3nc(NS(=O)(=O)c4ccccc4)nn32)cc1 (stereo unspecified) do in these assays?
JMJD2A Tudor: -16.2%; G9a inh: -6.7%[59 µM]; HP1b chromo inh: 22.4%; BAZ2B block: -7.4%

What do the screens show for `COc1ccc(N(CC(=O)NCCc2cccc(C)c2)S(=O)(=O)c2c(C)nn(C)c2C)cc1`?
JMJD2A Tudor: -6.0%; G9a inh: 7.1%[59 µM]; HP1b chromo inh: 34.2%

Results for COc1ccc(-c2[nH]c(-c3ccc(C)cc3)nc2SCC(=O)NCC2CCCO2)cc1 (stereo unspecified) ?
JMJD2A Tudor: inconclusive; G9a inh: inconclusive; HP1b chromo inh: -18.3%; BAZ2B block: inconclusive
